In the library only some 2.9% were active in any assay of this set; here they are far more common.
DRD3 antagonist = qHTS of D3 Dopamine Receptor Antagonist: qHTS; 2.5% of 360,000 active; D3R cells, DiscoveRx beta-arrestin luminescence, antagonist mode; hits give low values; max response, negative = inhibition, %; in the data active = max response below about -50%; inconclusive = no clear call, values can overlap the other calls; also: % is scaled to controls: 0 for no effect and ±100 for the full control effect
Target sequence (P35462 whole entry, looked up): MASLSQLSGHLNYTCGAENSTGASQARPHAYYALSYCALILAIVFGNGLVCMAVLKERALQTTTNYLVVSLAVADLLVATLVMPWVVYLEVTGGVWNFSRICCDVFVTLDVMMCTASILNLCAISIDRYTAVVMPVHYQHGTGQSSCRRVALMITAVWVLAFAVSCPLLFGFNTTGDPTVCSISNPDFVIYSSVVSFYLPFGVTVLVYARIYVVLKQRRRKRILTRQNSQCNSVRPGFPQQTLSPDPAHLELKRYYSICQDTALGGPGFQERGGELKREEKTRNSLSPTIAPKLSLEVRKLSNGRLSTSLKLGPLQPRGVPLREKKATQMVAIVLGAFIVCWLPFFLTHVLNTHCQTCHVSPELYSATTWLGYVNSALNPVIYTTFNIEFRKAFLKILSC
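Cells expressing the human receptor were seeded at 1500 cells/well, incubated overnight at 37 degrees C in 5% CO2, then exposed to library compounds with dopamine controls for 90 minutes at 37 degrees C before luminescent detection.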
a7 integrin act = qHTS for Activators of Integrin-Mediated Alleviation for Muscular Dystrophy. alpha7betagal myoblasts, beta-gal FDG fluorescence, 48 h. Potency, µM (highest dose often 38.3 µM), without a hit: at the highest dose activation, most hits filed as activators. 0.064% of 350,000 active; active = well fitted activation curve with a large enough effect; inconclusive = small, poorly fitted or top-dose-only effect; inactive = no such curve, though single readings can be large or run the other way;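 also: potency is read from the fitted curve at half-maximal effect; 100% = response of the positive control SU9516; nearly all actives have a fitted effect of over 60% in size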
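Alpha7betagal+/- myoblasts (passage 13) were plated 16-24 hr, then exposed to compounds (1:260 dilution of DMSO stock) for 48 hours at 37C. After MPER lysis, β-galactosidase reporter activity was read as FDG fluorescence (ex 480/em 540) after 30 minutes.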
DRD3 agonist = qHTS of D3 Dopamine Receptor Agonist: qHTS. max activation, %. 0.58% of 410,000 active. D3R DiscoveRx beta-arrestin cells, luminescence, 90 min. D(3) dopamine receptor (Homo sapiens), P35462. AID 652048, 2013; in the data active = max activation above about 30%; also: 0% is about no effect
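Agonist mode: compounds and dopamine controls were applied to plated cells for 90 min at 37 degrees C after an overnight attachment at 1500 cells/well. Luminescent read-out followed 30 - 60 minutes at room temperature with DiscoveRx detection reagent.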
* hit, by the source's call; ? = inconclusive; nt = no result shown; [ ] = remark or other dose.

SMILES | DRD3 antagonist | a7 integrin act | DRD3 agonist
COc1ccc(S(=O)(=O)Cc2ccc(C(=O)NCC(OC)OC)o2)cc1 | -10 | 18% | -12
Cc1nnc(NC(=O)c2nc(S(=O)(=O)Cc3ccccc3)ncc2Cl)s1 | -23 | -73% | -10
Cc1cc(N2CCCC2)nc2ccccc12 | -5 | -39% | 0
COC(=O)c1sccc1NC(=O)CSc1ccccc1NS(=O)(=O)c1ccc(Cl)cc1 | -59* | 3% | 2
COc1ccc(CCC(C)NCc2ccccc2OC)cc1 (centres undefined) | -27 | -45% | -12
CC(C)Cn1c(/C=N/Nc2nc3ccccc3[nH]2)nc2ccccc21 | -71* | 4% | -1
COc1ccccc1CNS(=O)(=O)CCNC1CC1 | -3 | 10% | 32*
Cc1ccc(CN2CCN(/N=C/c3ccc(C(=O)O)cc3)CC2)cc1 | 0 | -10% | 2
COc1cc(/C=N/NC(=O)c2ccncc2)cc(OC)c1OC | 2 | -16% | -4
CN1CCC(=C2c3ccccc3Sc3ccccc32)CC1 | -108* | nt | -97
CC1(c2nnnn2Cc2ccccc2)CCC(=O)N1CCOc1ccccc1 (centres undefined) | ? | nt | -11
CCOC(=O)C1CCCN(C(=O)c2ccc3c(c2)N(C)C(=O)/C(=C/c2ccccc2Cl)S3)C1 (centres undefined) | -15 | -8% | -2
O=C(NN=Cc1cc([N+](=O)[O-])ccc1O)c1cccc2ccccc12 | -24 | 12% | 1
COc1ccc(Cc2nnc(NCCO)[nH]c2=O)cc1OC | -9 | 5% | -2
Cc1ccn2c(CNCCn3cccn3)c(C(=O)N3CCCCCC3)nc2c1 | -17 | -7% | -8
CN(c1ccc(OCCOc2ccccc2Cl)cc1)S(=O)(=O)c1ccccc1 | 12 | -42% | 0
CCOC(=O)N1CCN(C(=O)CSc2nc3c([nH]c4ccccc43)c(=O)n2CC)CC1 | 27 | -5% | 46*
CCC(Oc1ccccc1)C(=O)N1CCN(CC)CC1 (centres undefined) | -23 | 3% | -1
CCn1c(CCc2nc3ccccc3[nH]2)n[nH]c1=S | -8 | 0% | 4
CC(Oc1ccc(Cl)cc1Cl)C(=O)NC1CCSC1=O (centres undefined) | -75* | 19% | -6
FC(F)(F)c1cnc(NNC(=S)Nc2ccc(Cl)cc2)c(Cl)c1 | -64* | -53% | -12
CC(C)(C)OC(=O)N1CCN(C(=O)c2nc[nH]c2C(=O)N2CCN(c3ccccc3)CC2)CC1 | 5 | -3% | 1
CCN(Cc1ccccc1)S(=O)(=O)c1ccc(C(=O)Nc2nnc(C)o2)cc1 | 4 | -7% | 1
Cc1cc(OCCn2cnc3ccccc3c2=O)cc(C(C)C)c1 | -25 | -21% | 3
COc1ccccc1C(O)c1ncc(-c2cccc3ccccc23)[nH]1 (centres undefined) | -57* | nt | -17
SMILES | DRD3 antagonist | a7 integrin act | DRD3 agonist
COc1ccc2c(c1)c(=O)c(Br)c(C)n2Cc1ccccc1 | 69 | ? | 4
COc1ccc(CNc2ncc(-c3ccc(Cl)cc3)n2C)c(OC)c1OC | -20 | ? | -11
CCn1cc(/C=C(\NC(=O)c2cc(OC)c(OC)c(OC)c2)C(=O)NCCCn2ccnc2)c2ccccc21 | nt | nt | -9
CCn1c(=S)sc2c(=O)n(CC(=O)Nc3ccccc3)c(C)nc21 | -29 | 4% | -8
COc1cc(-c2nnc(-c3ccncc3)o2)ccc1OCc1ccccc1 | 49 | -13% | 81*
O=C1C=CC(=O)c2c(O)c(N3CCN(CCOCCO)CC3)c(Br)c(O)c21 | -95* | -57% | -18
CC1=CC(C)(C(Cl)(Cl)Cl)C(C)=CC1=NO (centres undefined) | -55* | 6% | -10
Cc1cc(C)nc(SC2=CS(=O)(=O)c3ccccc32)n1 | 17 | -58% | 2
COc1ccccc1N=c1oc2c(OC)cccc2cc1C(=O)NCc1ccco1 | 47 | 3% | 6
COc1ccc(C(=O)c2sc3nc(C)cc(-c4cccs4)c3c2N)cc1 | 9 | -13% | 2
O=c1c2ccccc2cnn1Cc1n[nH]c(=S)n1-c1ccc(F)c(Cl)c1 | -5 | 4% | -2
CN1C(=O)/C(=C\C(=O)c2cccs2)c2ccccc21 | 1 | -68% | 2
C=CCc1cccc(OC)c1OCCOCCn1ccnc1 | 9 | 17% | 3
O=C(Nc1ccc(Oc2ccccc2)cc1)c1csc([C@@H]2O[C@H](CO)[C@@H](O)[C@H]2O)n1 | 19 | nt | 18

High-throughput results (PubChem BioAssay)
